Inconclusive results are not listed. Where a call stands in place of a potency, no number is given. Activity calls are given as the source filed them. Calls come from the whole dose curve; as a rule, active = well fitted inhibition curve with a large enough effect; inconclusive = small, poorly fitted or top-dose-only effect; inactive = flat fitted curve, though single readings scatter.
These compounds were tested on Zika virus NS2B-NS3 protease (assay: Primary screen GU AMC qHTS for Zika virus inhibitors (AID 1347154; note: nearly all actives have a fitted effect of over 70% in size)). Settings: Zika NS2B-NS3 unlinked protease, AMC fluorogenic substrate; series mostly up to 54.1 µM.
How it was run: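 Unlinked Zika NS2B hydrophilic domain/NS3 protease domain noncovalent complex (25 nM final) in 10 mM Tris-HCl pH 8.0, 0.01% Tween 20, with AMC peptide substrate. Fluorescence (ex 340, em 450 nm) change over 15 min, room temperature; percent inhibition fitted to 4-parameter Hill equation.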

Q: For O=C(CCCCCCNC(=O)c1cnc(N(c2ccccc2)c2ccccc2)nc1)NO, which Potency is on record?
A: inactive

Q: O=C(c1ccc(Nc2nccc(-c3cc4ccccc4s3)n2)cc1)N1CCC(N2CCCC2)CC1 was tested. Which Potency did it give?
A: inactive

Q: For O=c1[nH]c(=O)n(C2CCCO2)cc1F (stereo unspecified), which Potency is on record?
A: inactive

Q: COc1cc2c(Oc3ccc4[nH]c(C)cc4c3F)ncnc2cc1OCCCN1CCCC1 was tested. Which Potency did it give?
A: inactive

Q: C[C@H]1C[C@@H]2[C@@H]([C@@H](O)C[C@@]3(C)[C@H]2CC[C@]3(O)C(=O)CO)[C@@]2(C)C=CC(=O)C=C12 was tested. Which Potency did it give?
A: inactive

Q: With NC(=O)c1c(OCc2c(F)cc(Br)cc2F)nsc1NC(=O)NCCCCN1CCCC1 as the compound, how does the Potency read?
A: inactive

Q: COc1ccc2c(OCc3nnc4ccc(-c5ccccc5)nn34)ccnc2c1 was tested. Which Potency did it give?
A: inactive

Q: Which Potency does the source give for COc1cc2c(Nc3ccc(NC(=O)c4ccccc4)cc3)ncnc2cc1OCCCN1CCOCC1 here?
A: inactive

Q: Which Potency does the source give for c1ccc2c(CCNc3ccc(Nc4ccncc4)cc3)c[nH]c2c1 here?
A: inactive

Q: How did the Potency turn out when CCCCOc1c(C(=O)c2c(F)cc(C)cc2F)cnc2n[nH]cc12 was run?
A: inactive

Q: How did the Potency turn out when NC1(Cc2ccc(Cl)cc2)CCN(c2ncnc3[nH]ccc23)CC1 was run?
A: inactive

Q: With C[C@@H]1CN(CC(=O)Nc2ccc3c(c2)Cc2cccc(-c4cc(=O)cc(N5CCOCC5)o4)c2S3)C[C@H](C)O1 as the compound, how does the Potency read?
A: inactive

Q: CC(C)(O)CCc1ccc(OCc2cc(-c3cccc(OC(F)F)c3)c3ncccc3c2)cc1 was tested. Which Potency did it give?
A: inactive

Q: How did the Potency turn out when CCCCCCCCCC(=O)N[C@@H](Cc1c[nH]c2ccccc12)C(=O)N[C@H](CC(N)=O)C(=O)N[C@@H](CC(=O)O)C(=O)N[C@@H]1C(=O)NCC(=O)N[C@@H](CCCN)C(=O)N[C@@H](CC(=O)O)C(=O)N[C@H](C)C(=O)N[C@@H](CC(=O)O)C(=O)NCC(=O)N[C@H](CO)C(=O)N[C@@H]([C@@H](C)CC(=O)O)C(=O)N[C@@H](CC(=O)c2ccccc2N)C(=O)O[C@@H]1C was run?
A: inactive

Q: With CCN(CC)CCNC(=O)c1ccc2nc(-c3ccccc3)c(-c3ccc(CN4CCC(n5c(=O)[nH]c6ccccc65)CC4)cc3)nc2c1 as the compound, how does the Potency read?
A: inactive

Q: Cn1c2cc(S(C)=O)sc2c2cnn(Cc3cccc(N)c3)c(=O)c21 (stereo unspecified) was tested. Which Potency did it give?
A: inactive

Q: For CC(=O)SC[C@@H](C)C(=O)N1CCC[C@H]1C(=O)N[C@@H](Cc1ccccc1)C(=O)O, which Potency is on record?
A: inactive

Q: Which Potency does the source give for C1Cc2[nH]nc(-c3nn[nH]n3)c2C1 here?
A: inactive

Q: Which Potency does the source give for CCC[C@H](NC(=O)C(C#N)=Cc1cccc(Br)n1)c1ccccc1 here?
A: inactive

Q: For C[C@]12CC[C@H](O)CC1=CCC1C2CC[C@]2(C)C(n3cnc4ccccc43)=CCC12 (stereo partly specified), which Potency is on record?
A: inactive

Q: How did the Potency turn out when O=C(Nc1nc2cccc(-c3ccc(CN4CCS(=O)(=O)CC4)cc3)n2n1)C1CC1 was run?
A: inactive

— PubChem BioAssay (NCATS)
